Test results reported in PubChem BioAssay (NCATS).
Inconclusive results are not listed. Calls of active or inactive are those of the source. Calls follow the shape of the dose curve; as a rule, active = well fitted inhibition curve with a large enough effect; inconclusive = small, poorly fitted or top-dose-only effect; inactive = flat fitted curve, though single readings scatter.

Biological target: Lysine-specific demethylase 5B (Homo sapiens) (UniProt Q9UGL1)
Assay: Optimization screen for KDM5B Histone Demethylases FDH coupled qHTS against the LOPAC library (AID 1347166)
Conditions: KDM5B demethylation, FDH-coupled NADH fluorescence (FDH is formaldehyde dehydrogenase); series mostly up to 57.5 µM
Summary of the method: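 KDM5BDeltaAP (200nM final) preincubated 10 min with compound, then 12.5uM H3K4Me3, 25uM a-ketoglutarate, ascorbate, Fe(II), NAD+ and FDH added; 50mM HEPES pH 7.5, 0.01% Tween-20. NADH fluorescence (340/450 nm) change over 30 min, room temperature.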

Sequence of Lysine-specific demethylase 5B (Homo sapiens) (Q9UGL1 whole entry, looked up): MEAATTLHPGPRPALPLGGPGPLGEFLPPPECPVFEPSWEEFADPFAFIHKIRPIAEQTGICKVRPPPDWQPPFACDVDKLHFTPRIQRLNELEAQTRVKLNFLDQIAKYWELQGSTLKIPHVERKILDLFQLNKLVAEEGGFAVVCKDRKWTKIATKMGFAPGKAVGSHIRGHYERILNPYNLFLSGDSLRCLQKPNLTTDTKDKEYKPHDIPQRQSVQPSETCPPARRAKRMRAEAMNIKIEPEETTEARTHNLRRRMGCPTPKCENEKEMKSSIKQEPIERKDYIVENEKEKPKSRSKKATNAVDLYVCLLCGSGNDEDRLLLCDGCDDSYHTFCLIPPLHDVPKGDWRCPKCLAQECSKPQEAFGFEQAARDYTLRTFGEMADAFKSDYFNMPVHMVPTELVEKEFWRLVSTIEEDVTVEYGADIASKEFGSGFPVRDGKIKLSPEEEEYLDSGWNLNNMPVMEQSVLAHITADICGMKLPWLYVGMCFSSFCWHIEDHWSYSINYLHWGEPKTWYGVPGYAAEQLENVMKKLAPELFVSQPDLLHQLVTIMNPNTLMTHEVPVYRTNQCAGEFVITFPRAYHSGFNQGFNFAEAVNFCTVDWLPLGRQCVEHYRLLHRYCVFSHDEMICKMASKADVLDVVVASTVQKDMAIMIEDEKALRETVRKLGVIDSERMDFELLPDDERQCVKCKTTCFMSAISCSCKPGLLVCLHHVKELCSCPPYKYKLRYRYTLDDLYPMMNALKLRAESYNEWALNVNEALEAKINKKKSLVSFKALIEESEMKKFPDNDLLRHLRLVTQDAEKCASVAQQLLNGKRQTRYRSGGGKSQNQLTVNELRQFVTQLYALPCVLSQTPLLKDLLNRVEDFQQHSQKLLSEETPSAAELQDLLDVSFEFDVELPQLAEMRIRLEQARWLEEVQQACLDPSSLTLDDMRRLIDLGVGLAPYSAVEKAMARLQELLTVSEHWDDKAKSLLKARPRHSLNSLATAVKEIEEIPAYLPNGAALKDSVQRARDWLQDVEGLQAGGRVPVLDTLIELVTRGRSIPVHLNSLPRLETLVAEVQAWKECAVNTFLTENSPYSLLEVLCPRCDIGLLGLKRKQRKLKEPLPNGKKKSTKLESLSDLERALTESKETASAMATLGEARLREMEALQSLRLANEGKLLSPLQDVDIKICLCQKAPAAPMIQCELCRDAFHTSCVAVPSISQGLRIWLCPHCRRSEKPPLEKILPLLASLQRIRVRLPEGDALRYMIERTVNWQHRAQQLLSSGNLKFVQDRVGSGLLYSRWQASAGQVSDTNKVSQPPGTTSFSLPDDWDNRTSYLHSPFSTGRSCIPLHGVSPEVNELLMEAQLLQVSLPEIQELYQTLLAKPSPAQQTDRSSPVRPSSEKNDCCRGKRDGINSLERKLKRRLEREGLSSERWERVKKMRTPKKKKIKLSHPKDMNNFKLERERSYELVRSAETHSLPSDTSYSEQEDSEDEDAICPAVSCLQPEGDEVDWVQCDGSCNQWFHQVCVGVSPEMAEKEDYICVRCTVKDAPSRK

Row | Structure (SMILES) | outcome
1 | COc1ccccc1N1CCN(CCN(C(=O)c2ccc(I)cc2)c2ccccn2)CC1 | inactive
2 | CCCCCCCCCCCCCCCC(=O)OC(CC(=O)O)C[N+](C)(C)C (stereo not given) | inactive
3 | COc1ccc(/C=C/C(=O)Nc2ccccc2C(=O)O)cc1OC | inactive
4 | c1cnc2c(c1)ccc1cccnc12 | inactive
5 | CN1C2CCC1CC(OC(=O)C(O)c1ccccc1)C2 (stereo not given) | inactive
6 | O=C(/C=C/c1ccc(O)c(O)c1)OCCc1ccccc1 | inactive
7 | COc1cc(C(O)CO)ccc1OS(=O)(=O)O (stereo not given) | inactive
8 | CCC1C(=O)OCC1Cc1cncn1C (stereo not given) | inactive
9 | CCCCC#Cc1nc(NC)c2ncn([C@@H]3O[C@H](CO)[C@@H](O)[C@H]3O)c2n1 | inactive
10 | COc1cccc(OC)c1OCCNCC1COc2ccccc2O1 (stereo not given) | inactive
11 | CC(C)NC[C@H](O)COc1cccc2[nH]ccc12 | inactive
12 | NC[C@@H]1O[C@H](C23CC4CC(CC(C4)C2)C3)Cc2c1ccc(O)c2O | inactive
13 | CCN(CC)c1ncnc2c1ncn2[C@@H]1O[C@H](COP(=O)(O)OP(=O)(O)C(Br)(Br)P(=O)(O)O)[C@@H](O)[C@H]1O | inactive
14 | O=C(O)CC1CC(c2ccccc2)=NO1 (stereo not given) | inactive
15 | O=C(O)/C=C/C(O)c1ccc(Cl)cc1 (stereo not given) | inactive
16 | CC(C)Cc1ccc([C@H](C)C(=O)O)cc1 | inactive
17 | O=c1[nH]c2cc([N+](=O)[O-])c([N+](=O)[O-])cc2[nH]c1=O | inactive
18 | O=C(O)c1cc(=O)c2c(Cl)cc(Cl)cc2[nH]1 | inactive
19 | Ic1ccc(N2CCN(Cc3c[nH]c4ncccc34)CC2)cc1 | inactive
20 | CCCCCC(O)c1cccc(OCc2ccc3ccccc3n2)c1 (stereo not given) | inactive
